# Results as given in PubChem BioAssay (EPA / NIEHS).
# “And” between values parts separate entries of the source, which are not always exact repeats. Equal values may be shown once. Where a structure was tested more than once in an assay, its records may differ in their call. The source made the active and inactive calls. Rule for the calls: active = hit-call score of the fitted dose curve at least 0.9, where 1 is the maximum; inactive = score below 0.9.
# Read-out: UDP glucuronosyltransferase (UGT1A6), UGT1A6 (gene 54578)
# Experiment: LTEA_HepaRG_UGT1A6: Life Technologies and Expression Analysis (LTEA) Assay for UDP glucuronosyltransferase (UGT1A6) using HepaRG (AID 2283539)
# Details: mRNA level, 48 h; actives raise or lower the signal
# In short: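 qRT-PCR readout of UGT1A6 mRNA (normalized to ACTB/GAPDH/POLR2A) in differentiated HepaRG cells after 48 h chemical exposure; 8 concentrations, top 100 uM, half-log steps, 0.5% DMSO. Bidirectional curve fit relative to DMSO baseline.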
SMILES,AC50,outcome
Oc1ccc(Cl)cc1Cc1ccccc1,81.1 µM (active),inactive
O=S(=O)(O)C(F)(F)C(F)(F)C(F)(F)C(F)(F)C(F)(F)C(F)(F)C(F)(F)C(F)(F)F,89.2 µM (active) and 47 µM (active),inactive
CC(C)(C)C(O)C(Oc1ccc(Cl)cc1)n1cncn1 (centres undefined),0.381 µM (active),inactive
CNC(=O)Oc1ccccc1OC(C)C,,inactive
COP(=S)(OC)Oc1ccc([N+](=O)[O-])cc1,,inactive
CNC(=O)Oc1cccc(N=CN(C)C)c1,,inactive
O=C(Nc1ccccc1)Nc1cnns1,77.9 µM (active),
O=C(O)COc1ccc(Cl)cc1Cl,,inactive
CCOCN(C(=O)CCl)c1c(C)cccc1CC,,inactive
CC1(c2ccc(Oc3ccccc3)cc2)OC(=O)N(Nc2ccccc2)C1=O (centres undefined),50.2 µM (active),
N#Cc1c(Cl)c(Cl)c(Cl)c(C#N)c1Cl,,inactive
Oc1cc(Cl)ccc1Oc1ccc(Cl)cc1Cl,51 µM (active),inactive
CC1(C)C(C=C(Cl)Cl)C1C(=O)OC(C#N)c1ccc(F)c(Oc2ccccc2)c1 (centres undefined),,inactive
CN1CSC(=S)N(C)C1,,inactive
CCN(CC)C(=O)SCc1ccc(Cl)cc1,,inactive
O=C(O)C(F)(F)C(F)(F)C(F)(F)C(F)(F)C(F)(F)C(F)(F)C(F)(F)F,,inactive
CCc1ccc(C(=O)NN(C(=O)c2cc(C)cc(C)c2)C(C)(C)C)cc1,,inactive
CC(C)OC(=O)Nc1cccc(Cl)c1,,inactive
COc1nn(CSP(=S)(OC)OC)c(=O)s1,,inactive
ClC1C(Cl)C(Cl)C(Cl)C(Cl)C1Cl (centres undefined),,inactive
O=C(O)CCCOc1ccc(Cl)cc1Cl,,inactive
CCC(C)(NC(=O)c1cc(Cl)c(C)c(Cl)c1)C(=O)CCl (centres undefined),80.3 µM (active),

# Read-out: X-box binding protein 1 (XBP1), XBP1 (gene 7494)
# Experiment: LTEA_HepaRG_XBP1: Life Technologies and Expression Analysis (LTEA) Assay for X-box binding protein 1 (XBP1) using HepaRG (AID 2283540)
# Details: mRNA level, 48 h; actives raise or lower the signal
# In short: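 HepaRG, 48 h exposure, 8-pt half-log CRC top 100 uM, 0.5% DMSO vehicle, duplicates. Readout: TaqMan qRT-PCR of XBP1 mRNA, housekeeping-normalised (ACTB/GAPDH/POLR2A); bidirectional fit vs DMSO baseline.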
SMILES,outcome,AC50
Oc1ccc(Cl)cc1Cc1ccccc1,inactive,
O=S(=O)(O)C(F)(F)C(F)(F)C(F)(F)C(F)(F)C(F)(F)C(F)(F)C(F)(F)C(F)(F)F,inactive,
CC(C)(C)C(O)C(Oc1ccc(Cl)cc1)n1cncn1 (centres undefined),inactive,
CNC(=O)Oc1ccccc1OC(C)C,inactive,
COP(=S)(OC)Oc1ccc([N+](=O)[O-])cc1,inactive,
CNC(=O)Oc1cccc(N=CN(C)C)c1,inactive,
O=C(Nc1ccccc1)Nc1cnns1,,50 µM (active)
O=C(O)COc1ccc(Cl)cc1Cl,inactive,
CCOCN(C(=O)CCl)c1c(C)cccc1CC,inactive,
CC1(c2ccc(Oc3ccccc3)cc2)OC(=O)N(Nc2ccccc2)C1=O (centres undefined),inactive,
N#Cc1c(Cl)c(Cl)c(Cl)c(C#N)c1Cl,,82.3 µM (active)
Oc1cc(Cl)ccc1Oc1ccc(Cl)cc1Cl,inactive,
CC1(C)C(C=C(Cl)Cl)C1C(=O)OC(C#N)c1ccc(F)c(Oc2ccccc2)c1 (centres undefined),inactive,
CN1CSC(=S)N(C)C1,inactive,
CCN(CC)C(=O)SCc1ccc(Cl)cc1,inactive,
O=C(O)C(F)(F)C(F)(F)C(F)(F)C(F)(F)C(F)(F)C(F)(F)C(F)(F)F,inactive,50 µM (active)
CCc1ccc(C(=O)NN(C(=O)c2cc(C)cc(C)c2)C(C)(C)C)cc1,inactive,
CC(C)OC(=O)Nc1cccc(Cl)c1,inactive,
COc1nn(CSP(=S)(OC)OC)c(=O)s1,inactive,
ClC1C(Cl)C(Cl)C(Cl)C(Cl)C1Cl (centres undefined),inactive,
O=C(O)CCCOc1ccc(Cl)cc1Cl,inactive,
CCC(C)(NC(=O)c1cc(Cl)c(C)c(Cl)c1)C(=O)CCl (centres undefined),inactive,
